The panel holds about 83,000 compounds, 20% with a hit somewhere; the sample as a whole holds those more often.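 The test compound was applied at a single concentration to cells in 96-well plates for 48 hours, and percent growth was recorded.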 Calls of active or inactive are those of the source. The calls were made as follows: active = growth percent below 10; inactive = the rest.

The assay deals with HL-60(TB) leukemia. As to the kind of experiment: NCI-60 one-dose screen, 48 h (100 = growth as untreated, 0 = no growth, -100 = all killed). To be noted: 10 µM unless noted.
Regarding `COC1OC(CO)C(OC)C(O)C1O` (stereo unspecified), the growth was 103% (inactive).
For the molecule `CS(=O)(=O)Nc1cc(-c2ccc3ncnc(Nc4ccc(OCc5ccccn5)c(Cl)c4)c3c2)cnc1Cl`, the growth was 4.82% (active).
Under `COc1cc2nc(-c3ccc(C(F)(F)F)cc3)cc(OCCCN3CCCC3)c2cc1OC` stands 36.9% (inactive); under `COc1ccc(-c2cncn2-c2ccc(-c3nc4cc(OC)c(OC)c(OC)c4s3)cc2)cc1N`, 27.8% (inactive).
In the case of `COc1cc2c(cc1-c1c(C)noc1C)ncc1nc(C3CCCCC3)n(C3CCC(OC(F)F)CC3)c12` (stereo unspecified), the growth is -25.1% (active).
The figure for `CCCCCCCC/C=C/CCCCCCCC1=NCC[N+]1(CCO)CCO` is 31.7% (inactive); for `CC1(C)/C(=C\CO)C2CCC1C2` (stereo unspecified) it is 94.1% (inactive); for `CC1(C)CC(OCCCC[P+](c2ccccc2)(c2ccccc2)c2ccccc2)CC(C)(C)N1O` it is -37.4% (active).
Under `ON=C(C1CCCCC1)C1CCCCC1` stands 96.7% (inactive); under `CN(C)c1ccc(/C=C/C(=O)c2ccc(Nc3nc(Nc4ccc(F)cc4)nc(Nc4ccc(Cl)cc4)n3)cc2)cc1`, -70.5% (active); under `CNC(=O)c1cn(C2CC2)c2cc(N3CCN(C(=O)c4cc(OC)c(OC)c(OC)c4)CC3)c(F)cc2c1=O`, 101% (inactive).
Regarding `CC(=O)O[C@H]1CC[C@@]2(C)[C@@H](CC[C@@H]3[C@@H]2CC[C@@]2(C)[C@H]3CC[C@]2(O)C(C)=O)C1`, the growth is 93.5% (inactive).
For `O=C1c2ccccc2C(=O)c2c(O)c(Cl)cc(O)c21`, the growth was 122% (inactive).
The figure for `CN(C)CCC(O)(Cc1ccccc1)c1ccccc1` (stereo unspecified) is 85% (inactive); for `C=CC(=O)N[C@H](/C=C/C(=O)OCC)Cc1ccc(-c2cc(Cl)cc(Cl)c2)cc1` it is 76.5% (inactive).
Turning to `c1ccc(Cn2cnc3ccc(-c4nc(-c5ccc6c(c5)ncn6C5CCCCC5)cn5ccnc45)cc32)cc1`, the growth is -20.8% (active).
In the case of `CC(C)NS(=O)(=O)/N=C1\NC(=O)NC1=C(Cl)Cl`, the growth is 55.6% (inactive).
Turning to `Cc1cc(Cl)ccc1OC(C)C(=O)Nc1nnc(C2CC2)s1` (stereo unspecified), the growth was 108% (inactive).
In the case of `CCCCOCC(=O)NC(NP(=O)(N(C)C)N(C)C)C(Cl)(Cl)Cl` (stereo unspecified), the growth is 100% (inactive).
Turning to `Cc1nc2cc(-n3c(-c4ccc(F)cc4)nc4ccccc4c3=O)ccc2n1Cc1ccccc1`, the growth was 57.7% (inactive).
In the case of `COC(=O)c1nc(-c2ccc(C)cc2)oc1Sc1ccc(C)cc1`, the growth is 91.4% (inactive).
The figure for `C=C1CCC2C3(C)COC(c4ccc(SC)cc4)OC3CCC2(C)C1C/C=C1/C(=O)OCC1O` (stereo unspecified) is -12.1% (active).
The figure for `OCCn1cc(-c2nc(-c3c[nH]c4ncccc34)cs2)c2ccccc21` is 79.1% (inactive); for `O=[N+]([O-])c1cccc(N=Cc2ccc3c(c2)OCO3)c1` it is 98.5% (inactive); for `O=[N+]([O-])c1ccc(-c2cn3nc(-c4c[nH]c5ccccc45)sc3n2)cc1` it is 95.3% (inactive).
The figure for `O=C1c2ccccc2C(=O)c2c(N=Nc3sc(=O)[nH]c3S)cccc21` is 111% (inactive).
